HCV inhibitor – blocks hepatitis C virus; Huh7.5.1 HCVcc-Cre infection, luciferase reporter, 44 h; Potency, µM (top dose mostly 41.8 µM), most hits filed as inhibitors; 340,000 compounds, 3.4% hits; AID 651820
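Seed cells (1,000/well) for 4 h; treat with compound and infect with HCVcc-Cre, moi about 0.5. Incubate 44 h, then detect luciferase activity.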
HCMV inh – inhibitors of human cytomegalovirus; HFF cells, HCMV-luciferase reporter, 72 h; active compounds read low; activity change, negative = inhibition, % at 57.5 µM; 410,000 compounds, 4.5% hits; AID 1259415; in the data active = activity change below about -60%; inconclusive = no clear call, values can overlap the other calls; inactive = above about -39%
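Human foreskin fibroblasts infected with luciferase-reporter HCMV at MOI 1 PFU/cell, compounds at two doses. Luciferase measured 72 h post infection; normalized to buffer-only basal and Salinomycin (10uM) controls.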
FMDV antiviral – blocks foot and mouth disease virus | FMDV antiviral cell-based qHTS | Potency, µM (top dose mostly 57.9 µM), most hits filed as inhibitors | 410,000 compounds, 1.2% hits | AID 1159524; calls by dose curve; tested in HEK293T cells; note: read-out not given here; nearly all actives have a fitted effect of over 45% in size
Vaccinia mCherry – vaccinia inhibition (mCherry reporter). Vaccinia virus mCherry reporter infection, fluorescence. Potency, µM (titrated, usually from 36.5 µM), actives largely listed as inhibitors. 310,000 compounds, 0.63% hits. AID 720579; calls by dose curve; tested in A549 cells; note: nearly all actives have a fitted effect of over 35% in size
Sm TGR block – inhibitors of Schistosoma mansoni thioredoxin glutathione reductase; Q962Y6; purified TGR, DTNB reduction, TNB absorbance 405 nm; Potency, µM (titrated, usually from 114 µM), hits mostly inhibitors; 360,000 compounds, 3% hits; AID 485364; note: nearly all actives have a fitted effect of over 60% in size
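TGR 20 nM + NADPH 100 uM (dispensed conc.), cpd preinc 15 min RT; start with NADPH (500 uM addition) then DTNB (15 mM addition). Kinetic TNB absorbance, 405 nm filter. Four-parameter Hill fit across titration.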
VACV Venus inh – vaccinia inhibition (Venus reporter); Potency, µM (titrated, usually from 36.5 µM), most hits filed as inhibitors; Vaccinia virus Venus reporter expression, fluorescence; 330,000 compounds, 0.46% hits; calls by dose curve; tested in A549 cells; note: nearly all actives have a fitted effect of over 30% in size
A number is an active result; - = inactive; ? = inconclusive; . = not tested or not shown; [ ] = dose if it differs, or a comment. This is a sample that favours compounds with a hit; in the whole collection about 9.3% have one here. Unless noted, calls come from the whole dose curve; as a rule, active = well fitted curve in the direction sought with a large enough effect; inconclusive = small, poorly fitted or top-dose-only effect, or another doubt; inactive = no such curve, though single readings can be large; an effect the other way counts as inactive or inconclusive.

SMILES	HCV inhibitor	HCMV inh	FMDV antiviral	Vaccinia mCherry	Sm TGR block	VACV Venus inh
CCCCC(=O)N1CCCC(c2nc(-c3cccc(OC)c3)no2)C1 (stereo unspecified)	-	-	-	-	-	-
Cc1cccc(NC(=O)CN2C(=O)N/C(=C\c3ccccc3OCc3ccc(C(=O)O)cc3)C2=O)c1	-	-	-	-	-	-
CCOC(=O)NC1(NC2CCCCC2)Oc2ccccc2O1	?	?	-	-	16µM	-
O=C(CP(=O)(c1ccccc1)c1ccccc1)Nc1nc2ccccc2s1	-	-	-	-	-	-
CCC(Sc1nc2ccccc2c(=O)[nH]1)C(=O)Nc1ccc(C(C)=O)cc1 (stereo unspecified)	-	-	-	-	-	-
C/C(=N\Nc1ccc(F)cc1F)c1ccccc1O	?	-69	-	-	-	-
C=CCSC1=N/C(=C\c2ccc(C)o2)C(=O)S1	-	-	-	?	40µM	-
Cc1ccc(S(=O)(=O)Cc2cc(F)c([N+](=O)[O-])cc2[N+](=O)[O-])cc1	?	.	-	2.8µM	1.8µM	?
Cc1cc(C)c(N(C(=O)c2csnn2)C(C(=O)NC2CCCC2)c2ccncc2)c(C)c1 (stereo unspecified)	-	?	-	-	-	-
Cc1ccc(-c2cc(-c3ccccc3)c(C#N)c(N)n2)o1	?	?	-	-	3.5µM	-
CC(C)(C)c1ccc(C(=O)NNc2ncnc3c2cnn3-c2ccccc2)cc1	.	-73.0	-	-	-	-
O=C1C(=C(I)I)c2ccccc2-c2ccccc21	8.9µM	-100	18µM	?	.	?
CCCCc1c(O)nc(SCC(=O)Nc2cccc3ccccc23)n(-c2ccccc2OC)c1=O	-	-	-	.	-	.
O=C(CCl)N1N=C(c2ccco2)CC1c1ccco1 (stereo unspecified)	11µM	-72	-	?	6.3µM	-
N#Cc1c(-c2ccc(Br)cc2)nc2n(c1=O)CCCS2	?	-	-	.	-	.
CN(Cc1nc(Cc2ccccc2F)no1)Cc1cccc2ncccc12	11µM	-85	16µM	-	-	-
O=C1CC(c2ccc(Cl)cc2)CC(=O)C1CS(=O)(=O)c1ccccc1 (stereo unspecified)	-	-	?	-	0.63µM	-
Cc1ccc(-n2c(SCC(=O)N3CCOCC3)nc(O)cc2=O)cc1	-	-	-	-	-	-
COc1ccc(OC)c(NC(=O)CCOc2cccc(C)c2)c1	11µM	-	?	-	-	-
CC1(C)C(=O)Nc2ccccc2N1C(=O)COC(=O)c1ccc(Cl)c(S(=O)(=O)NCc2ccccc2)c1	?	-	-	-	-	-
CCOC(=O)/C(C(C)=O)=C1/OC(=O)c2ccccc21	-	-	.	-	11.2µM	-
COc1cc(C2N=C(c3ccccc3)NO2)cc(Br)c1O (stereo unspecified)	-	-	-	-	-	-
CCN(CC)c1ccc2c(c1)OC(N)=C(C#N)C2c1cccnc1 (stereo unspecified)	?	-85	?	?	-	-
Cc1cc(/C=N/n2cnnc2)c(C)n1-c1ccc(OCc2ccc(F)cc2)cc1	11µM	-86	.	-	-	-
Cc1n[nH]c(=O)c2c(NC(=O)CSc3nnnn3-c3ccc(O)cc3)oc(C)c12	-	-67	-	-	?	-
SMILES	HCV inhibitor	HCMV inh	FMDV antiviral	Vaccinia mCherry	Sm TGR block	VACV Venus inh
Cc1ccc(N2CCN(C(=O)c3cccs3)CC2)cc1C	-	-	-	-	35.5µM	-
Cc1ccc(C(=O)COC(=O)c2ccc3c(c2)C(=O)N(c2cccc4ncccc24)C3=O)cc1	-	-94	?	.	-	.
O=C(COC(=O)c1ccc2c(c1)C(=O)N(c1cccc3ncccc13)C2=O)c1ccc(Cl)cc1	-	-89	?	-	-	-
COC(=O)c1ccc(C)c(NS(=O)(=O)c2ccc(C)c([N+](=O)[O-])c2)c1	-	-	-	-	-	-
Cc1csc(NC(=O)c2ccc(Cn3nc(C)c(Br)c3C)o2)n1	10µM	-	22µM	?	-	?
COc1ccc(N2C(=O)C(Cl)=C(Nc3ccccc3O)C2=O)cc1	-	-	-	.	40µM	-
COC1(OC)C(=N/O)/C(=N\O)CCC1O (stereo unspecified)	-	-	.	-	-	-
O=C(N/N=C/c1ccc(O)cc1O)c1ccc(CN2C(=O)c3cccc4cccc2c34)cc1	?	-101.4	-	2.51µM	.	?
CC(O)C1C=CC=CC(=O)OC2CC3OC4C5OC5(C)C(O)CC4(COC(=O)C(O)C(C)CCO1)C2(C)C31CO1 (stereo unspecified)	.	-98	.	.	.	.
COc1cc2c(cc1OC)CN(C(=O)c1ccco1)CC2	-	-	-	.	?	.
O=C(Nc1ccc(Br)cc1)c1ccc(F)c(S(=O)(=O)NCc2cccs2)c1	5µM	-92	-	?	-	?
Cc1cc(CNC(=O)Cc2ccccc2)c2ccccc2n1	?	-	-	-	-	-
CCCCn1c(N)c(N(CCOC)C(=O)CSc2n[nH]c(-c3ccc(OC)cc3)n2)c(=O)[nH]c1=O	-	-76.1	-	-	-	-
N#C/C(=N\Nc1ccc(Cl)cc1)C(N)=S	?	-92.4	-	?	-	-
COc1ccc(C2CC(=O)C(C=NCCN3CCN(C(=S)Nc4ccccc4)CC3)=C(O)C2)cc1 (stereo unspecified)	-	-	-	-	-	-
Cc1cccc(NC(=O)c2cc(=O)[nH]c3ccccc23)c1	-	-	-	.	-	.
CCOc1ccc(C(=O)Nc2ccc(S(=O)(=O)N3C[C@@H]4C[C@@H](C3)c3cccc(=O)n3C4)cc2)cc1	1µM	?	-	?	-	-
CC/C(=C/c1sc2ccccc2[n+]1CC)SC	?	-	?	-	-	-
Cc1cccc(C)c1NC(=O)C(c1ccc(C#N)cc1)n1c(=O)c(-c2ccco2)nc2ccccc21 (stereo unspecified)	.	-	-	-	.	-
C/C(=N\Nc1cc(N2CCOCC2)nc(C)n1)c1cccc([N+](=O)[O-])c1	11µM	-	?	.	-	.
Oc1ccc(-c2nc3ccccn3c2Nc2ccc3c(c2)OCCO3)cc1	.	-	-	-	-	-
COc1ccccc1-c1nnc2sc(-c3ccc(N(C)C)cc3)nn12	?	-93	-	?	-	?
CCc1cccc(C)c1NC(=O)COC(=O)c1c2c(nc3ccccc13)/C(=C\c1cccs1)CCC2	1.1µM	-	-	-	-	-
CCn1ccnc1C(O)c1ccc(N(C)C)cc1 (stereo unspecified)	-	-	-	.	10µM	.
COC(=O)c1cc(NC(=O)c2cc(C(C)(C)C)nn2Cc2ccc(F)cc2)ccc1N1CCOCC1	10µM	-	?	.	-	.
Cc1cccc(-n2c(Cn3nc(C)c([N+](=O)[O-])c3C)n[nH]c2=S)c1	-	-98	-	.	-	-
Cc1ccc2nc(SCc3nc4c(cnn4-c4ccccc4)c(=O)[nH]3)[nH]c2c1	?	-83.3	11.2µM	-	-	-

Compound activity: PubChem BioAssay, National Center for Advancing Translational Sciences (NCATS)
